Hit rate of the full screen: of about 41,000 compounds, about 190 (0.46%) were called active. Shown is part of a subset that was picked to be rich in actives. Values without a mark were called inactive.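 How the source made its calls: active means viability at or below the median of all test compounds minus 3 SD, in both replicates if run twice (cut at about 45% in these data); inconclusive means duplicate replicates that disagree with each other; inactive means viability above that cutoff in every replicate.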

The nature of the assay: viability loss of SK-BR-3 cells – cell-based, human, 24 h, primary screen (AID 847).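 Further: 100% = median untreated cell wells and 0% = median positive control drug.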 To be noted: SK-BR-3 viability, CellTiter-Glo ATP luminescence, at 10 µM, stronger effect = lower value.
For orientation: viability means a read-out of living cells in per cent, often relative to untreated cells. As to `COC(=O)c1cn(-c2ccccc2)nc1-c1cccnc1`, the viability is 119%.

`CCn1nc(NC(=O)c2ccco2)c2cc3ccc(C)cc3nc21`: the viability was 79.8%. The value for `c1ccc(-c2[nH]ncc2-c2nc3ccccc3[nH]2)cc1` was 42.9% (active); that for `Cc1cc(N2CCN(Cc3ccc4c(c3)OCO4)CC2)n2ncnc2n1` was 88.1%; that for `O=C(Cn1c(=O)sc2ccccc21)Nc1ccc2c(c1)OCCO2` was 78.4%. In the case of `CCC(=O)Nc1cccc(NC(=O)CSc2nnnn2C2CCCC2)c1`, the viability is 69%. For `CC(C)OC(=O)c1sc2nc3c(cc2c1N)C(=O)CCC3`, the viability was 70.8%.

On to `CSc1nsc(SC)c1NC(=O)OC1CCCCC1`, for which the viability is 106%. With `Cc1cc(O)ccc1-c1cnc2ccccc2n1`, the viability was 92.4%. For `O=S(=O)(NCCNS(=O)(=O)c1ccccc1)c1ccccc1`, the viability was 87.2%. Next, `CCOC(=O)c1ccccc1NC(=O)CC1Nc2ccccc2NC1=O` (stereo not drawn): 47.2%; `N=c1c2c3c(sc2ncn1N)CCCCC3`: 86%. Consider `Cc1ccc(C(C)C)c(OCc2nnc(SCC(=O)Nc3nccs3)n2C)c1`, for which the viability was 92.6%.

`Cc1ccc2nc(NC3=NCN(CCc4ccccc4)CN3)nc(C)c2c1`: the viability is 95.4%. On to `C=CCn1c(CSc2nc3ccccc3s2)nnc1SCC(=O)NCc1ccco1`, for which the viability was 125%.

Turning to `c1ccc(-c2nnc(SCc3nc4ccccc4[nH]3)o2)cc1`, the viability is 70.7%.

As for `O=C(Nc1cccc(C(=O)N2CCCC2)c1)c1ccccc1`, the viability is 91.4%.

On to `Cc1ccc(C(=O)CS(C)(=O)=O)cc1`, for which the viability is 90.6%. On to `O=C(CSc1ncccn1)NCCc1ccccc1`, for which the viability was 89.6%. Consider `Cc1cc(=O)[nH]c(SCC(N)=O)c1C#N`, for which the viability was 121%. With `CCCOC(=O)C1=C(C)NC2=C(C(=O)C(C(=O)OC)C(C)C2)C1c1ccc(N(C)C)cc1` (stereo not drawn), the viability is 89%. Consider `CC(=O)CSc1nnc(CSc2ncccn2)n1C1CCCCC1`, for which the viability was 77.2%. Next, `O=C(O)c1ccc(F)c(S(=O)(=O)Nc2ccccc2)c1`: 99.6%; `CCOC(=O)C1CCCN(C(=O)c2cncc(Br)c2)C1` (stereo not drawn): 89.5%. With `Cc1cc(C)cc(NC(=O)N2CCC(NC(=O)c3ccc(F)cc3)CC2)c1`, the viability is 103%. For the molecule `Cc1ccc(NC(=O)Cn2nc(C)c3ccccc3c2=O)c(C)c1`, the viability is 112%. Next, `CCOC(=O)Cc1csc(NC(=O)C(C)(C)C)n1`: 89.5%; `OC(COc1ccccc1)Cn1cc(Br)cn1` (stereo not drawn): 74.7%; `FC(F)(F)c1cccc(Nc2ncnc3ccccc23)c1`: 90.1%.

With `CCN(CC)P(=O)(/C(Cl)=C\Nc1c(C)n(C)n(-c2ccccc2)c1=O)N(CC)CC`, the viability is 104%. On to `O=C(Nc1nc2cc3c(cc2s1)OCCO3)c1cccc(S(=O)(=O)N2CCOCC2)c1`, for which the viability is 79.5%. Take `O=C(COC(=O)c1ccc2c(c1)OCCO2)NCc1ccccc1`: the viability was 91.5%.

On to `CCCOc1ccc(CN(CCO)CCO)cc1C(=O)OC`, for which the viability was 94.7%. `CCCC(NS(=O)(=O)c1ccc(OC)cc1)C(=O)O` (stereo not drawn): the viability was 97.5%.

In the case of `O=C(Cc1cccs1)N1CCCC(c2nc(-c3ccc(S(=O)(=O)N4CCCC4)cc3)no2)C1` (stereo not drawn), the viability was 72.5%.

Take `Cc1ccccc1NC(=O)c1cnn(-c2ccccc2)c1NC(=O)c1ccco1`: the viability was 117%.

Take `COc1ccc(OC)c(NC(=O)CSc2nc(N)c(-c3ccccc3)c(=O)[nH]2)c1`: the viability is 98.9%. As to `CN1CCN(S(=O)(=O)c2ccc(NC(=O)c3ccco3)cc2)CC1`, the viability is 85.4%. With `COc1ccc(C2C(C#N)=C(N)Oc3n[nH]c(C)c32)cc1CN1CCN(c2ccc(F)cc2)CC1` (stereo not drawn), the viability was 67%. Next, `Cn1c(SCC(=O)Nc2cccc(NC(=O)c3cccs3)c2)nnc1-c1ccncc1`: 91.4%. Turning to `Cc1cc(C(F)(F)F)c(C#N)c(SCC(=O)NC2CC2)n1`, the viability is 109%. With `Cc1cc(C)c2cc(CN(Cc3cccs3)Cc3nnnn3CC3CCCO3)c(=O)[nH]c2c1` (stereo not drawn), the viability is 83.1%. The value for `Cc1sc2c(c1C)c(=O)n(-c1ccccc1)c1nncn21` was 90.1%.

For `Cc1cccc(OCc2nnc(SCC(=O)N3CCN(C(=O)c4ccco4)CC3)n2C)c1C`, the viability is 112%. With `COC(=O)c1cn(CC(=O)NCc2cccs2)c2ccccc12`, the viability is 108%. As for `CCOc1cc(/C=N/O)cc(Br)c1OC`, the viability is 90.1%.

For the molecule `O=C(NCCCNCc1ccccc1)c1ccc(/C=N/O)nc1`, the viability was 117%. In the case of `CCOC(=O)Cc1csc(NC(=O)CSc2nc(C)cc(=O)[nH]2)n1`, the viability is 43.4% (active). Take `COC(=O)c1ccccc1NC(=O)CSc1ccccn1`: the viability was 81.2%. With `CCn1cc(NC(=O)Nc2ccc(OC)c(OC)c2)c(C(N)=O)n1`, the viability was 90.8%. On to `COc1ccc(C(=O)Cn2nnc(-c3ccc(N4CCOCC4)cc3)n2)cc1OC`, for which the viability was 88.3%.

Consider `O=C(c1cccs1)N1CCN(C(=O)N2CCOCC2)CC1`, for which the viability is 119%.

For `c1ccc2c(NCC3CCCO3)nc(-c3ccncc3)nc2c1` (stereo not drawn), the viability is 101%. The value for `Cc1nc2nc3c(cn2n1)C(=O)CC(c1ccccc1)C3` (stereo not drawn) was 109%.

Regarding `Cc1ccc2c(c1)c1ncn(CCC3=CCCCC3)c(=O)c1n2C`, the viability was 85.3%. For `Cc1cnc(NC(=O)CSc2nnc(-c3ccc(Cl)cc3Cl)n2N)s1`, the viability is 88.8%. As to `C=CCSC1=C(C#N)C(c2cc(Br)c(O)c(OC)c2)CC(=O)N1` (stereo not drawn), the viability is 86.3%. Next, `C[C@H](NC(=O)OC(C)(C)C)c1nnc(SCC(=O)Nc2ccc(Br)cc2)o1`: 91.1%; `CCCc1[nH]nc2c1C(C1CC=CCC1)C(C#N)=C(N)O2` (stereo not drawn): 96.8%; `CSCC[C@H](NC(=O)NCCc1ccc(F)cc1)C(=O)O`: 79.6%. Consider `O=C(Cn1c(-c2ccc(Cl)cc2)noc1=O)N1CCN(c2ccccc2F)CC1`, for which the viability is 88.1%. As to `Cc1nc(NCCN)c(C#N)c2c1COC(C)(C)C2`, the viability is 85.4%.

For `O=C(c1cccc(C(=O)N2CCc3ccccc32)n1)N1CCc2ccccc21`, the viability is 101%. The value for `CCOC(=O)Cc1csc(NC(=O)Nc2ccccc2)n1` was 111%. Next, `CCc1nnc(NC(=O)CSc2nnc(COc3ccc(C#N)cc3)n2-c2ccccc2)s1`: 86%. In the case of `CC(=O)c1cc(-c2ccccc2)[nH]c1N1CCCC1`, the viability was 89.9%. Regarding `COc1ccc(S(=O)(=O)N2CCOCC2)cc1C(=O)Nc1nc2ccccc2s1`, the viability was 87.8%. For the molecule `COC(=O)COc1ccc2oc(=O)cc(C)c2c1`, the viability was 87%. With `COc1ccc(Br)cc1/C=N/n1c(C)nnc1C`, the viability was 96.9%. The value for `CCC(=O)Nc1ccccc1C(=O)N1CCN(Cc2ccccc2)CC1` was 90.1%; that for `Clc1ccc(CSc2nnc([C@@H]3CCCN3)o2)cc1` was 80.8%.

`CC(c1ccccc1)n1c(NCCCn2ccnc2)nc2c1c(=O)[nH]c(=O)n2C` (stereo not drawn): the viability is 62.8%. Take `CCOC(=O)CNC(=O)CSc1nnc(-c2cccc(OC)c2)n1CC`: the viability is 104%. Regarding `CC(C)=C(NC(=O)c1ccco1)C(=O)NCCc1nc2ccccc2[nH]1`, the viability was 122%.

As to `C=CCC(NCCCO)c1cccc(OC)c1OC` (stereo not drawn), the viability was 107%.

`Cc1nc2cc(-c3ccc(F)cc3)nn2c(N2CCOCC2)c1C`: the viability was 89.5%. For the molecule `O=C(CSc1nc(-c2ccco2)cc(C(F)(F)F)n1)N1CCc2ccccc2C1`, the viability was 113%. For `CC(=O)Nc1ccc(S(=O)(=O)Nc2cccc(NC(=O)C(C)(C)C)c2)cc1`, the viability was 84.7%. For `COCCNC(=O)c1ccccc1-c1nc(-c2ccccc2Cl)no1`, the viability is 94.6%. `CC(=O)Nc1cccc2c1[n+]([O-])c(C)c(C)[n+]2[O-]`: the viability was 115%.

`CCOC(=O)[C@H]1CCC[C@@H](NS(=O)(=O)c2ccc(NC(C)=O)cc2)C1`: the viability is 73.8%. As for `CCN(CC)C(=O)CSc1nnc(-c2cccc(OC)c2)o1`, the viability is 88.1%. Turning to `COc1cccc(-c2nc(S(=O)(=O)c3ccccc3)c(N3CCOCC3)o2)c1`, the viability was 83.1%. The value for `Fc1ccc(OCc2nn3c(Cn4nnc5ccccc54)nnc3s2)cc1` was 59.8%; that for `Cc1cc(Br)ccc1NC(=O)C1CCCO1` (stereo not drawn) was 75.5%. As for `O=C(NC(c1ccccc1)c1ccccc1)N1CCN(CCO)CC1`, the viability is 93%.

Turning to `CC(C)NS(=O)(=O)c1ccc(OCC(=O)Nc2ccc3c(c2)OCCO3)cc1`, the viability is 86.3%. Regarding `COc1ccccc1N1CCN(C(=O)c2ccc(S(=O)(=O)N3CCCCC3)cc2)CC1`, the viability was 123%.

Consider `NC(=O)C1CCN(C2OC(=O)c3ccccc32)CC1` (stereo not drawn), for which the viability was 93.2%. With `Cc1nc(N2CCCC2C(=O)O)c2oc3ccccc3c2n1` (stereo not drawn), the viability is 101%. Regarding `O=C(NCc1cccs1)C1CCN(S(=O)(=O)c2ccc3c(c2)OCCO3)CC1`, the viability is 95.3%. Next, `CCOC(=O)N1CCN(C(=O)CN(c2ccc(C)c(C)c2)S(=O)(=O)c2ccccc2)CC1`: 124%; `O=C(Nc1ccccc1N1CCN(C(=O)c2ccccc2)CC1)c1ccc2c(c1)OCO2`: 68%; `COc1ccccc1-n1nnnc1S(=O)(=O)Cc1ccc(Cl)cc1`: 95.1%. Next, `CC(C)C(NC(=O)c1cccc(S(=O)(=O)N2CCOCC2)c1)C(=O)NCCc1ccccn1` (stereo not drawn): 84.8%. For the molecule `COc1ccc(N2CC(C)Cn3c2nc2c3c(=O)n(Cc3ccccc3F)c(=O)n2C)c(OC)c1` (stereo not drawn), the viability is 89.5%.

`O=C1CCC(=O)N1CCOP1(=O)COc2ccccc2OC1`: the viability was 98.7%. In the case of `COc1cc(-c2nc(S(=O)(=O)c3ccc(Cl)cc3)c(N(C)C)o2)cc(OC)c1OC`, the viability was 75.4%. `O=C(OC(C(=O)NC1CCCC1)c1ccc(F)cc1)c1ccno1` (stereo not drawn): the viability was 107%. The value for `CCOC(=O)c1c(C)n(C)c2ccc(OC)c(NC(=O)CN3CCC4(CC3)OCCO4)c12` was 88.1%. Next, `Cc1cc(NC(=O)CCC2COc3ccccc3O2)no1` (stereo not drawn): 94.5%; `CCOC(=O)c1ccc(N2C(=O)CC(N3CC(C)OC(C)C3)C2=O)cc1` (stereo not drawn): 82.9%. The value for `CCCCNc1nc2c(c(=O)[nH]c(=O)n2C)n1CCOc1ccccc1` was 114%.

The values above are taken from PubChem BioAssay AID847 (SRMLSC, 2007).
